Nine molecules from PubChem BioAssay (Tox21) can be followed below.

For assay [1], the target named is Thyrotropin receptor (Homo sapiens) (UniProt P16473). Description: qHTS assay to identify small molecule antagonists of the thyroid stimulating hormone receptor (TSHR) signaling pathway (AID 1259385; calls by dose curve; further: nearly all actives have a fitted effect of over 20% in size). In short, it runs like this: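 TSHR-HEK293 cells were plated and held 18 h at 37C/5% CO2, then given compound plus Ro20-1724 and stimulated with TSH at 1.5 ng/mL final. After 30 min at room temperature, cAMP was detected with cAMP-d2/anti-cAMP-cryptate (1 h) by fluorescence.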
(qHTS replaces the single test concentration by a dilution series.)

Assay [2] addresses Progesterone receptor (Homo sapiens) (UniProt P06401). Briefly: qHTS assay to identify small molecule agonists of the progesterone receptor (PR) signaling pathway (AID 1346784; calls by dose curve; further: nearly all actives have a fitted effect of over 30% in size). In short, it runs like this:
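Cells (PR-UAS-bla HEK 293T, GripTite) were plated in assay medium containing 2% charcoal-stripped FBS and incubated 6 hr. Test compounds in DMSO were added for 16 hr at 37C. FRET substrate was then loaded for 2 hr at room temperature before fluorescence reading.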

The target is the same in assay [3]. Briefly: qHTS assay to identify small molecule antagonists of the progesterone receptor (PR) signaling pathway (AID 1346795; active means well fitted inhibition curve with a large enough effect in the signal ratio in the repeat runs, not every such curve was filed as active; the % refers to the signal ratio). In short, it runs like this: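 Antagonist mode: compounds tested against 1 nM (final) promegestone stimulation in HEK293T cells expressing PR-UAS-bla reporter, 16 hr at 37C, 5% CO2; beta-lactamase activity detected via B/G FRET substrate after 2 hr at room temperature.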

The nature of assay [4]: qHTS assay to identify small molecule antagonists of the progesterone receptor (PR) signaling pathway - cell viability counter screen (AID 1346798). Further: series mostly up to about 92 µM; nearly all actives have a fitted effect of over 50% in size. In short, it runs like this: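 Counter screen for cytotoxicity: viability of PR-UAS-bla HEK293T cells was measured with CellTiter-Glo luminescence following 16 hr compound exposure in the presence of R5020.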
Assay [5] in a line: qHTS assay to identify small molecule agonists of the progesterone receptor (PR) signaling pathway - cell viability counter screen (AID 1346799; calls by dose curve; further: nearly all actives have a fitted effect of over 45% in size). In outline:
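Cells (PR-UAS-bla HEK293T) are plated at 3,000/well in 2% charcoal-stripped FBS medium, rested 6 hr, dosed and incubated 16 hr at 37C. CellTiter-Glo is then added and luminescence measured after 30 min at room temperature.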

Assay [6] in a line: qHTS assay to identify small molecule antagonists of the TGF-beta/Smad signaling pathway - cell viability counter screen (AID 1346824). Further: nearly all actives have a fitted effect of over 50% in size. In short, it runs like this:
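SBE-bla HEK 293T cells were plated overnight at 37 C, then given compounds in DMSO plus TGF-beta1 (added as 0.25 ng/mL solution) for 5 hr. After the bla read, CellTiter-Glo was added to the same wells and luminescence read after 30 min at room temperature.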

Assay [7] is described as follows: qHTS assay to identify small molecule agonists of the TGF-beta/Smad signaling pathway - cell viability counter screen (AID 1346829). Further: top concentration of the series differs between compounds; nearly all actives have a fitted effect of over 45% in size. In short, it runs like this: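 Cytotoxicity counter screen: CellTiter-Glo luminescence (30 min, room temperature) measured in the SBE-bla HEK 293T reporter wells after 5 hr compound treatment at 37 C and the 2 hr substrate step.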

Assay [8] is described as follows: qHTS assay to identify small molecule agonists of the TGF-beta/Smad signaling pathway (AID 1346859; active means well fitted activation curve with a large enough effect in the signal ratio in the repeat runs, not every such curve was filed as active; the % refers to the signal ratio; further: series mostly up to about 77 µM). In short, it runs like this:
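Reporter line: HEK 293T with stably integrated SBE-controlled beta-lactamase. Compound exposure lasts 5 hr at 37 C and 5% CO2; substrate loading follows for 2 hr at room temperature, with emission read at 460 and 530 nm.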

Assay [9] addresses Thyrotropin-releasing hormone receptor (Homo sapiens) (UniProt P34981). Briefly: qHTS assay to identify small molecule antagonists of the thyrotropin-releasing hormone receptor (TRHR) signaling pathway (AID 1346877; active means well fitted inhibition curve with a large enough effect in the repeat runs, not every such curve was filed as active; further: series mostly up to about 51 µM). In short, it runs like this:
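TRHR-expressing HEK293 cells loaded with calcium dye for 2 h at 37 C; compounds pre-incubated 5 min at room temperature before TRH challenge at 1 nM final. Intracellular calcium fluorescence read kinetically for 3 min; 15 concentrations in triplicate.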

For assay [10] the target is unchanged. Briefly: qHTS assay to identify small molecule agonists of the thyrotropin-releasing hormone receptor (TRHR) signaling pathway (AID 1346891; calls by dose curve; further: series mostly up to about 58 µM). In outline: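 Cells: TRHR-Hek293, seeded and incubated 18 h. Dye loading: 2 h at 37 °C. Compound added from DMSO stock by pin tool. Read-out: kinetic calcium fluorescence over 3 min.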
A short description of assay [11]: Human pregnane X receptor (PXR) small molecule agonists, qHTS cell viability counter screen (AID 1346977). Further: nearly all actives have a fitted effect of over 50% in size. In short, it runs like this: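 Cytotoxicity counter screen run in the same wells as the PXR luciferase assay, using PXR-Luc HepG2 cells in charcoal-stripped serum medium. Viability: CellTiter-Fluor fluorescence after 24hr compound treatment.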
Assay [12] can be described thus: Caspase-3/7 induction in HepG2 cells by small molecules, qHTS assay (AID 1346978). Further: nearly all actives have a fitted effect of over 15% in size. In short, it runs like this: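 Wild-type HepG2 cells (2,000/well) were settled 5 h at 37 C, 5% CO2, then exposed to compounds in DMSO for 17 h. Caspase-3/7 activity was read by luminescence 30 min after adding Caspase-Glo 3/7 reagent at room temperature.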
Assay [13] is described as follows: Caspase-3/7 induction in CHO-K1 cells by small molecules, qHTS cell viability counter screen (AID 1346979). Further: nearly all actives have a fitted effect of over 35% in size. In outline:
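Cytotoxicity counter screen run in parallel with the caspase-3/7 assay: CHO-K1 cells, 16hr compound treatment at 37C, then CellTiter-Fluor for 1hr before fluorescence reading.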

The nature of assay [14]: Caspase-3/7 induction in CHO-K1 cells by small molecules, qHTS assay (AID 1346980). Further: nearly all actives have a fitted effect of over 15% in size. In short, it runs like this:
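Wild-type cells were seeded at 1,500 per well and settled 5 hr at 37 C, 5% CO2, then exposed to DMSO-dissolved compounds for 17 hr. Caspase-Glo 3/7 reagent was added, and luminescence was read after 30min at room temperature.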

Assay [15] can be described thus: Caspase-3/7 induction in HepG2 cells by small molecules, qHTS cell viability counter screen (AID 1346981). Further: series mostly up to about 92 µM; nearly all actives have a fitted effect of over 30% in size. In short, it runs like this: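 Wild-type HepG2 cells, 2,000/well, settled 5 hr at 37 C, 5% CO2 before compound addition. Viability read by CellTiter-Fluor fluorescence, reagent added after 16 hr compound exposure, then 1 hr at 37C, in the same wells as the caspase read.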

Assay [16] addresses Nuclear receptor subfamily 1 group I member 2 (Homo sapiens) (UniProt O75469). Briefly: Human pregnane X receptor (PXR) small molecule agonists, qHTS assay (AID 1346982). Further: nearly all actives have a fitted effect of over 35% in size. Further: potency means the concentration at half of the fitted maximal effect. In short, it runs like this: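 PXR-Luc HepG2 reporter cells (CYP3A4-driven luciferase) in 5% charcoal-stripped FBS medium, plated 5 h before compound addition, then treated 24 h at 37C. Luciferase read by ONE-Glo luminescence after 30 min at room temperature.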

The target of assay [17] is Nuclear receptor subfamily 1 group I member 2 (Rattus norvegicus) (UniProt Q9R1A7). Briefly: Rat pregnane X receptor (rPXR) activation by small molecules, qHTS assay (AID 1346983). Further: nearly all actives have a fitted effect of over 20% in size. As to conditions: rPXR luciferase reporter cells, One-Glo luminescence, 24 h; stronger effect = higher value. In outline: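 Cell-based rPXR luciferase reporter assay, 2,000 cells per well, rested 5hr at 37 C before compound addition in DMSO, then 24 hr at 37 C. One-Glo reagent was added and luminescence read after 30 min at room temperature.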

Assay [18] has as its target Nuclear receptor subfamily 1 group I member 2 (Homo sapiens) (UniProt O75469). Description: CYP3A4 induction through human pregnane X receptor (PXR) by small molecules, qHTS assay (AID 1346984). Further: nearly all actives have a fitted effect of over 40% in size. In short, it runs like this:
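DPX-2 HepG2 cells carrying a PXR response element and CYP3A4-promoter luciferase construct, treated with compounds 24 hr at 37C. Then P450-Glo CYP3A4 Luciferin-IPA substrate (3uM final) for 3 hr at 37C, One-Glo added, luminescence read.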

The target is the same in assay [19]. Briefly: Human pregnane X receptor (PXR) activation by small molecules, qHTS assay (AID 1346985). Further: nearly all actives have a fitted effect of over 40% in size. In outline:
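DPX-2 cells (HepG2 co-transfected with a PXR response element and a CYP3A4-promoter luciferase construct) were seeded at 2,000 per well, rested 5 hr at 37C, then exposed to DMSO-dissolved compounds for 24 hr. Activation was read as luciferase luminescence.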

Assay [20] in a line: qHTS assay to identify small molecule agonists of the estrogen receptor alpha (ER-alpha) signaling pathway in the presence of an antagonist - cell viability counter screen (AID 1259386).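 Further: series mostly up to about 92 µM; cells exposed to compounds for 22 h at 37 °C before the viability read; nearly all actives have a fitted effect of over 30% in size.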 In short, it runs like this:
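Cell viability in VM7Luc4E2 cells (endogenous full-length ER-alpha) measured by CellTiter-Fluor fluorescence in the same wells as the luciferase screen. Cells pre-cultured 5 days in charcoal-stripped serum, then treated 22 h with compounds at 15 concentrations plus 10.0nM ICI-182,780.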

Structures are written as SMILES. A number with no mark means an inactive call. Records with an inconclusive call do not appear. Calls of active or inactive are those of the source. Unless noted, the call rests on the fitted dose curve; in most records, active means well fitted curve in the direction sought with a large enough effect in the repeat runs; inconclusive means weak or mixed curves; inactive means no such curve, though single readings can be large; an effect the other way counts as inactive or inconclusive.
On the % scale 0 is the no-effect control and ±100 the full control effect.

Thyrotropin receptor (Homo sapiens), sequence (P16473 whole entry, looked up): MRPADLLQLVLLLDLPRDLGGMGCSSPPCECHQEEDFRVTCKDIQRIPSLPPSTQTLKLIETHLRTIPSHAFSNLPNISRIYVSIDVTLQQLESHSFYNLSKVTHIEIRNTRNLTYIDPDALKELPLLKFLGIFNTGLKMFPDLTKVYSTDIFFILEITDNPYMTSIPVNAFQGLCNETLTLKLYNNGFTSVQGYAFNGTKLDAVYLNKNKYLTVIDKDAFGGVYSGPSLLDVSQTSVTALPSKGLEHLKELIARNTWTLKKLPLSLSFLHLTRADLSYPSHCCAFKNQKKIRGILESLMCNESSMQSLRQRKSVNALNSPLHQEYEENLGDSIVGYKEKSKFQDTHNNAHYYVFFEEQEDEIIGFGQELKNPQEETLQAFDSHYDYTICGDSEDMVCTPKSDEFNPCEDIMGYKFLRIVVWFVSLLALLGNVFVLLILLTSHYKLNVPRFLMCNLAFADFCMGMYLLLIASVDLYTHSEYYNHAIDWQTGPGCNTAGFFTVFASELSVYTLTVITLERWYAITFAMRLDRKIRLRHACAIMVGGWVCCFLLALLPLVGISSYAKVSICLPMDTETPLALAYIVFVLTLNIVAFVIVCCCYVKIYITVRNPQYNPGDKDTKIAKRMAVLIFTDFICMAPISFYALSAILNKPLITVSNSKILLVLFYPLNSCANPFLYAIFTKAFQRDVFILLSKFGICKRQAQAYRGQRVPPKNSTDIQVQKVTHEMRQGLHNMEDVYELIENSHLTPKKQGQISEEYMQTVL
Thyrotropin-releasing hormone receptor (Homo sapiens), sequence (P34981 whole entry, looked up): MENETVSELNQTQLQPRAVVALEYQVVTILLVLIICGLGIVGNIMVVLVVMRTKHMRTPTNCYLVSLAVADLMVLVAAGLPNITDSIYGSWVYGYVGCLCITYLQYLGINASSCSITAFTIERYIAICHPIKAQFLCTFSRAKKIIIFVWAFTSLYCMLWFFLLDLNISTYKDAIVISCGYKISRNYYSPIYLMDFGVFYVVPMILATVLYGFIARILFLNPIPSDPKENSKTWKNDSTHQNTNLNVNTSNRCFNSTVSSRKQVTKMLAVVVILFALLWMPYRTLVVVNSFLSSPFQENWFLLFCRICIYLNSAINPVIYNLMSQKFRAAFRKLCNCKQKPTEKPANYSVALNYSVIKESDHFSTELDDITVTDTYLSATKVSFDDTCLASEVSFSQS
Progesterone receptor (Homo sapiens), sequence (P06401 whole entry, looked up): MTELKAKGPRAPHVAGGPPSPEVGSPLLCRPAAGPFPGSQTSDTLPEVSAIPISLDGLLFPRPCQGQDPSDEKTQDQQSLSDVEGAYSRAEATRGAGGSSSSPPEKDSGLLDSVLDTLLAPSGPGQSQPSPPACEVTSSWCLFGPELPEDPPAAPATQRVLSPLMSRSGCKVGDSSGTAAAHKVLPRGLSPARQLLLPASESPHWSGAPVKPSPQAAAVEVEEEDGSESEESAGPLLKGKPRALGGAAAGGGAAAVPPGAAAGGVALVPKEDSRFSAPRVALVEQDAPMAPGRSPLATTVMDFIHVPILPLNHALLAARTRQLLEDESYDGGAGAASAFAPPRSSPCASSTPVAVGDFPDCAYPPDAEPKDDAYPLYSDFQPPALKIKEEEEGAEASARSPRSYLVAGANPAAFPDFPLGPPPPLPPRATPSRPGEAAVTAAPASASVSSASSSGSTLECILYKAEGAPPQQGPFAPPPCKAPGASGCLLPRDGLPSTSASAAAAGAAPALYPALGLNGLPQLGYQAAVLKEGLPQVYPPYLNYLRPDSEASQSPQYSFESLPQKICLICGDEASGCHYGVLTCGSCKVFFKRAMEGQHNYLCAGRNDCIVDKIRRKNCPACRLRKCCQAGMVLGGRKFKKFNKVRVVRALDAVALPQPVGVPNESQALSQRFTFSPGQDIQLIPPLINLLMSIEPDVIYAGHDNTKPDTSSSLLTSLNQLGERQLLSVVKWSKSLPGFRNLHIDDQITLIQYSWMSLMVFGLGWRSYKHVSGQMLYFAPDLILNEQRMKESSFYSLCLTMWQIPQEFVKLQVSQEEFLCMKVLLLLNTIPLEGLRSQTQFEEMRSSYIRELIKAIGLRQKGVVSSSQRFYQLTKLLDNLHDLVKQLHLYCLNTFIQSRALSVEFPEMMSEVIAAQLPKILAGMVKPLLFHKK
Nuclear receptor subfamily 1 group I member 2 (Homo sapiens), sequence (O75469 whole entry, looked up): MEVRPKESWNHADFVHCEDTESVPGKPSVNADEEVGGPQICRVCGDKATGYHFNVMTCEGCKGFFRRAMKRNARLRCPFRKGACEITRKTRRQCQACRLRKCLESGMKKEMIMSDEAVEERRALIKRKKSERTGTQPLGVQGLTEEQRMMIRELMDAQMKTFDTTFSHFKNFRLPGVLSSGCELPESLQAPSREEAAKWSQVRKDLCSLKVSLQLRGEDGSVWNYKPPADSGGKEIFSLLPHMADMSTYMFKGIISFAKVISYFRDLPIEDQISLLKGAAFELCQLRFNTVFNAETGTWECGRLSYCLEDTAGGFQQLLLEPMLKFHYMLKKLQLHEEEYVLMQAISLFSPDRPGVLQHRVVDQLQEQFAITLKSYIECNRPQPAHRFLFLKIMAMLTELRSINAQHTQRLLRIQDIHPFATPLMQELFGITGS
Nuclear receptor subfamily 1 group I member 2 (Rattus norvegicus), sequence (Q9R1A7 whole entry, looked up): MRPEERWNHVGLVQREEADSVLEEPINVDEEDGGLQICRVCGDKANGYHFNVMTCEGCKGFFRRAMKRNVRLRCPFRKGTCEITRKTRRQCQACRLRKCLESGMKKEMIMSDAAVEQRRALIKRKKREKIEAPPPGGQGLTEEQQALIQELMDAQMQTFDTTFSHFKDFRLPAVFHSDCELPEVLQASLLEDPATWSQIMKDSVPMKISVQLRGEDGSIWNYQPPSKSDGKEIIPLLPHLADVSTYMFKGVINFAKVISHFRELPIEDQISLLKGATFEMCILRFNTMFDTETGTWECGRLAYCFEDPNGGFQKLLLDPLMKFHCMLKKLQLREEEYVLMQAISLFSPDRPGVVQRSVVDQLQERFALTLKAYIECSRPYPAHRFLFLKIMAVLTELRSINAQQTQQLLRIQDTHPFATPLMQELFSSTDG

`CC(=O)N[C@@H](CCC(=O)O)C(=O)O`: the call in assay [1], in assay [6], in [7], in assay [8], in [9] and in assay [10] was inactive. For the same molecule, in assay [14], the result was inactive. For the same molecule, the Potency result in assay [2], in assay [3], in assay [4], in assay [5], in [11] and in assay [12] was “inactive” throughout. For the same molecule, the Potency entry in assay [13], in assay [15], in assay [16], in assay [18] and in assay [19] was “inactive” throughout. Besides, in assay [17], the max activation is -1.49%.
On to `O=C(OCc1ccccc1)C(=O)OCc1ccccc1`, for which the call in [1], in assay [7], in assay [8] and in [14] was inactive. Also, the Potency result in [20], in assay [4], in assay [5], in [11], in [12] and in [13] was “inactive” throughout. Further, the Potency entry in [15] and in [16] was “inactive” throughout.
Take `COc1nccnc1NS(=O)(=O)c1ccc(N)cc1`: the result in assay [1], in [7], in assay [8], in [9], in assay [10] and in assay [14] was inactive. In addition, the Potency entry in assay [20], in assay [4], in assay [5], in assay [11], in assay [12] and in assay [13] was “inactive” each time. Moreover, the Potency result in assay [15], in [18] and in [19] was “inactive” throughout. Besides, the max activation in assay [17] was 3.09%.
Take `CC(C)C(=O)OCCc1ccccc1`: the outcome in assay [1], in [7], in [8], in [9] and in [10] was inactive. Moreover, the Potency entry in assay [20], in assay [4], in assay [5], in [11], in [12] and in [13] was “inactive” throughout. Besides, the Potency entry in [15] and in [16] was “inactive” in each case.
With `CCCC/C=C/C=C\C=O`, the result in [1], in assay [6], in assay [7] and in [14] was inactive. Besides, the Potency entry in assay [20], in [3], in [4], in assay [11], in [12] and in assay [13] was “inactive” each time. Moreover, the Potency entry in assay [15] is “inactive”. Besides, the Potency in [16] was 24.3 µM (active).
For `CC(C)CC(=O)O`, the result in assay [1], in assay [6], in [7], in assay [8], in [9] and in assay [10] was inactive. The Potency entry in [2], in assay [3], in [4], in [5], in assay [11] and in assay [12] was “inactive” throughout. In addition, the Potency entry in [13] is “inactive”.
On to `CN(C)C(=O)CNC(=O)Cc1ccccc1`, for which the molecule was called inactive in assay [1], in assay [6], in assay [7], in assay [8] and in assay [14]. Besides, the Potency entry in assay [20], in assay [3], in [4], in assay [5], in assay [11] and in [12] was “inactive” each time. Further, the Potency entry in assay [13], in assay [15] and in [16] was “inactive” in each case.
Take `O=S(=O)(O)c1ccc2cc(O)c(S(=O)(=O)O)cc2c1`: the outcome in assay [1], in [6], in assay [7] and in assay [8] was inactive. Besides, the Potency result in [20], in assay [3], in assay [4], in assay [5], in [11] and in assay [12] was “inactive” each time. Moreover, the Potency result in assay [13], in [15] and in assay [16] was “inactive” in each case.
Regarding `O=C(O)c1cc(Br)c(O)c(Br)c1`, the call in assay [1], in assay [6], in assay [7], in assay [8], in assay [9] and in assay [10] was inactive. Further, the call in [14] was inactive. Besides, the Potency result in [2], in assay [3], in [4], in assay [5], in [11] and in [12] was “inactive” in each case. The Potency entry in assay [13], in [15] and in assay [16] was “inactive” throughout.
